Experimental data as given in PubChem BioAssay.
Active and inactive are the calls of the source. Unless noted, how the calls were made is not given here.

How the values were obtained:
[1] = resazurin metabolic signal in HepG2 cells – cell-based, resazurin fluorescence, 24 h, PK04 Diversity Set, profiling panel (AID 1172); settings: HepG2 viability, higher = more signal; further: test concentration not given here
[2] = budding yeast growth changes without added modifier – OD600, strain BY4716, 24 h, basal condition, primary screen (AID 1173); settings: S. cerevisiae BY4716 growth, OD600, 24 h; higher = more signal, called active from +8 up or from −8 down
[3] = viability profiling in MM1S myeloma cells – cell-based, resazurin fluorescence, basal, 24 h, PK04 Diversity Set, profiling panel (AID 1174); settings: higher = more signal, called active from +8 up or from −8 down;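 further: MM1S multiple myeloma cell line; test concentration not given here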
[4] = target: Dihydroorotate dehydrogenase (quinone), mitochondrial (Plasmodium falciparum (isolate 3D7)) (UniProt Q08210); assay: inhibition of P. falciparum DHODH – biochemical, C-terminal His tag, absorbance 600 nm, primary screen (AID 1175); settings: PfDHODH enzyme, DCIP absorbance 600 nm; higher = more signal, called active from +8 up or from −8 down;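 further: recombinant parasite enzyme with a five histidine tag at its C terminus; test concentration not given here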
[5] = inhibition of PAO1 biofilm formation – strain PAO1, LB-PBS medium, absorbance 600 nm, primary screen (AID 1176); further: test concentration not given here; settings: P. aeruginosa PAO1 growth/biofilm, A600, 12 h; higher = more signal
[6] = growth modulation of vineyard yeast isolate – strain RM11-1a, OD600, basal, 24 h, primary screen (AID 1177);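 further: cultures grown under basal conditions with no added stressor; test concentration not given here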; settings: S. cerevisiae RM11-1a growth, OD600, 24 h; higher = more signal, called active from +8 up or from −8 down
[7] = growth of efflux-deficient E. coli DRC39 – strain DRC39, OD650, 24 h, E. coli filamentation inducers, primary screen (AID 1178);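 further: growth measured as culture turbidity by optical density at 650 nm; test concentration not given here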; settings: E. coli DRC39 acrAB, higher = more signal, called active from +8 up or from −8 down
[8] = growth of efflux-deficient E. coli DRC39 – strain DRC39, OD650, 48 h, E. coli filamentation inducers, primary screen (AID 1179);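 further: screen aims at cell division blockers that make cells filament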; settings: E. coli DRC39 delta-acrAB growth, higher = more signal, called active from +8 up or from −8 down
[9] = viability profiling in RPMI8226 myeloma cells – cell-based, resazurin fluorescence, basal, 24 h, PK04 Diversity Set, profiling panel (AID 1180); settings: higher = more signal;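 further: RPMI8826 multiple myeloma cell line at 5000 cells per well; test concentration not given here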
[10] = target: E3 ubiquitin-protein ligase XIAP (Homo sapiens) (UniProt P98170); assay: small molecules binding XIAP protein – biophysical, small-molecule microarray, fluorescence 635 nm, primary screen (AID 1181); settings: higher = more signal;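 further: score merges 667 nm emission and signal to noise over triplicate slides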
Sequence of E3 ubiquitin-protein ligase XIAP (Homo sapiens) (P98170 whole entry, looked up): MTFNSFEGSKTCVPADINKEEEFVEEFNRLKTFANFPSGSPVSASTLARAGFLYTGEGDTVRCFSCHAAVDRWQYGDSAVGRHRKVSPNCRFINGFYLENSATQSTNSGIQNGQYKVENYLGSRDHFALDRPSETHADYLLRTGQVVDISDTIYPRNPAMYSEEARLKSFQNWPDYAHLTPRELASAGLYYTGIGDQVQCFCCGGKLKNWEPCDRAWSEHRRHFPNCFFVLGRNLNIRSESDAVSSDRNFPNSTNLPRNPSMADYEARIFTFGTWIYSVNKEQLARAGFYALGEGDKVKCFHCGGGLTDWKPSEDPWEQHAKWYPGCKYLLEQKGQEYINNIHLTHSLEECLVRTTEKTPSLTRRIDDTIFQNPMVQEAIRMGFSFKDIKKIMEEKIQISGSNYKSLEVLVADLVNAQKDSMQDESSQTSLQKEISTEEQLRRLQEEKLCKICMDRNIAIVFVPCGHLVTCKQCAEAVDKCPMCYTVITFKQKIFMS

Sequence of Dihydroorotate dehydrogenase (quinone), mitochondrial (Plasmodium falciparum (isolate 3D7)) (Q08210 whole entry, looked up): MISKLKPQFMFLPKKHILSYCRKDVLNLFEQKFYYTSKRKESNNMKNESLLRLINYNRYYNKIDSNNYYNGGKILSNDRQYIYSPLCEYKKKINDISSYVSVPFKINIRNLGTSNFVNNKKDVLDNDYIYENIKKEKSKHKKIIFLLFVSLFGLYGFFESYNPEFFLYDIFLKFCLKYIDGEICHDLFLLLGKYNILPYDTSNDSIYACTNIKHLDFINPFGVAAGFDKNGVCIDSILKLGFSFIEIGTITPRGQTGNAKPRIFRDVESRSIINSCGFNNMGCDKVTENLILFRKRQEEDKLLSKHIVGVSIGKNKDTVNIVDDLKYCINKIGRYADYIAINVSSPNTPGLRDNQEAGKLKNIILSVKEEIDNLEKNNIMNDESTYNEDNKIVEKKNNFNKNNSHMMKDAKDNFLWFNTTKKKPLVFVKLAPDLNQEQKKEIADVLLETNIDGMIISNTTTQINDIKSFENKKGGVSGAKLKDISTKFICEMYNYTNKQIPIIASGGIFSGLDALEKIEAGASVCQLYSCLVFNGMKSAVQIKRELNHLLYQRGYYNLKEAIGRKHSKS

Structure (SMILES) | z-score [1] | z-score [2] | z-score [3] | composite z-score [4] | z-score [5] | z-score [6] | z-score [7] | z-score [8] | z-score [9] | composite z-score [10]
COc1ccc(-c2cc3c(c(-c4ccc(Oc5ccccc5)cc4)n2)[Si](C(C)C)(C(C)C)OC3)cn1 | -1.05 | 1.07 (inactive) | -0.29 (inactive) | 0.568 (inactive) | -0.0391 (inactive) | 1.24 (inactive) | -0.794 (inactive) | -0.973 (inactive) | -0.698 | -0.0326
O[C@@H](Cc1ccccc1)[C@H]1C2C=CCCC=C2CN1Cc1cccc(Cl)c1 (stereo not given in full) | 0.318 | -4.3 (inactive) | -0.686 (inactive) | -0.255 (inactive) | 1.27 (inactive) | -0.068 (inactive) | 0.779 (inactive) | 0.73 (inactive) | -0.0704 | -0.365
C=CC[C@]1(C(=O)NCCCOC)N=C(c2ccc(OCCCO)cc2)O[C@H]1c1ccccc1CN=[N+]=[N-] | 0.127 | -0.024 (inactive) | -0.266 (inactive) | -0.339 (inactive) | 0.978 (inactive) | -0.755 (inactive) | -0.161 (inactive) | -0.347 (inactive) | -0.257 | -0.0134
O=C1OCCC/C=C\[C@H]2OC34C=CCN(Cc5ccccc5)C(=O)[C@H]3N(CCCO)C(=O)[C@@H]4C12 (stereo not given in full) | -0.203 | 1.29 (inactive) | 0.794 (inactive) | 0.905 (inactive) | -1.16 (inactive) | 1.29 (inactive) | 0.625 (inactive) | 0.59 (inactive) | 1.35 | -0.0876
O=C(N1CCCCC1)[C@]1(Cc2ccccc2)N=C(c2ccc(OCCCO)cc2)O[C@@H]1c1ccccc1 | 0.0053 | -1.88 (inactive) | -2.94 (inactive) | -0.0047 (inactive) | 0.208 (inactive) | 1.02 (inactive) | 0.137 (inactive) | -0.829 (inactive) | -3.93 | 0.205
Cc1nc2cc(Br)ccc2c(=O)o1 | 0.817 | -0.691 (inactive) | 0.065 (inactive) | -0.442 (inactive) | -0.214 (inactive) | -1.08 (inactive) | 0.705 (inactive) | 1.42 (inactive) | 1.21 | -0.0426
O=C(CS)NCCCCCCNC(=O)[C@@H]1C[C@@H]2C(=O)N[C@@H](Cc3ccccc3)C(=O)N2[C@@H]1c1cccc(OCCO)c1 | 0.531 | 0.49 (inactive) | -0.137 (inactive) | -0.0547 (inactive) | 0.255 (inactive) | 0.0598 (inactive) | 0.051 (inactive) | 0.0288 (inactive) | -0.549 | 0.0264
COC(=O)[C@@]1(Cc2ccc(OC)cc2)[C@H]2c3cc(C(=O)N(C)C)n(C)c3C[C@H]2CN1C(=O)c1ccccc1 | -0.105 | 1.3 (inactive) | -2.26 (inactive) | -0.342 (inactive) | 0.976 (inactive) | 0.241 (inactive) | -0.372 (inactive) | -1.28 (inactive) | -2.45 | 0.0279
CN(C)CCCCCCNC(=O)[C@H]1C[C@H]2C(=O)N[C@@H](CCCCN)C(=O)N2[C@H]1c1cccc(OCCO)c1 | -0.0616 | -1.69 (inactive) | -0.0889 (inactive) | -0.692 (inactive) | 0.0346 (inactive) | -0.533 (inactive) | 0.422 (inactive) | -0.02 (inactive) | -0.614 | 2.02
CN(C)CCCCCCNC(=O)[C@H]1C[C@H]2C(=O)N3CCC[C@H]3C(=O)N2[C@H]1c1ccc(O)cc1 | -0.564 | -0.444 (inactive) | 0.472 (inactive) | -1.76 (inactive) | 1.44 (inactive) | -0.327 (inactive) | 0.113 (inactive) | -0.523 (inactive) | -0.0213 | 0.23
CN(C)C(=O)[C@]1(Cc2ccccc2N=[N+]=[N-])N=C(c2ccc(OCCCO)cc2)O[C@@H]1c1ccccc1N=[N+]=[N-] | -1.08 | -1.57 (inactive) | -2.65 (inactive) | -0.828 (inactive) | 0.438 (inactive) | 0.667 (inactive) | 1.01 (inactive) | 2.07 (inactive) | -3.87 | -0.178
CCOC(=O)C[C@H]1[C@H](OC(=O)c2ccccc2-c2ccccc2)[C@@H](NC(=O)CC(C)C)c2cc(OCCCO)ccc2N1C(=O)Cc1ccc(OC)cc1 | -0.211 | -0.184 (inactive) | 0.0683 (inactive) | 0.712 (inactive) | -0.165 (inactive) | -0.0992 (inactive) | -0.234 (inactive) | -0.488 (inactive) | 0.456 | -0.135
COc1ccc(C#Cc2ccc3c(c2)[C@]2(C(=O)N3)[C@H](C(=O)Nc3nc4ccccc4s3)[C@H]3C(=O)O[C@H](c4ccccc4)[C@H](c4ccccc4)N3[C@@H]2c2ccc(O)cc2)cc1 | 1.2 | 0.0338 (inactive) | 0.283 (inactive) | -2.08 (inactive) | 0.145 (inactive) | 1.15 (inactive) | 0.237 (inactive) | -0.0528 (inactive) | 0.338 | 0.065
C=C[C@H](CO)NS(=O)(=O)c1ccc(Br)cc1 | 0.578 | 0.0356 (inactive) | 0.44 (inactive) | -1.05 (inactive) | -0.621 (inactive) | 0.34 (inactive) | 0.328 (inactive) | 0.276 (inactive) | 0.0112 | -0.0559
COc1ccc(C(O)C2C=CC3C(=O)N(Cc4ccccc4)C(=O)C3N2n2cnnc2)cc1OCc1ccccc1 (stereo not given) | -0.299 | 0.278 (inactive) | 0.708 (inactive) | -0.265 (inactive) | 1.13 (inactive) | -0.271 (inactive) | 1.31 (inactive) | -0.48 (inactive) | 0.329 | 0.035
O=C1C[C@]2(c3ccc([N+](=O)[O-])cc3)C(=O)N(CC(F)(F)F)c3cc(CO)ccc3[C@H]2N1C1CCCCC1 | 0.0882 | 0.434 (inactive) | 0.679 (inactive) | -1.69 (inactive) | -0.686 (inactive) | -0.0434 (inactive) | 0.235 (inactive) | 0.16 (inactive) | 0.964 | -0.273
O=C(NCCN1CCOCC1)[C@@H]1c2ccccc2C(=O)N(C2CCCCC2)[C@H]1c1ccc(CO)cc1 | -0.0383 | 0.211 (inactive) | 0.528 (inactive) | -0.146 (inactive) | -0.177 (inactive) | 0.0492 (inactive) | -0.424 (inactive) | -0.783 (inactive) | 0.872 | -0.165
CN(C)CCCC[C@@H]1NC(=O)[C@@H]2C[C@H](C(=O)NCCCCCCN)[C@H](c3cccc(OCCO)c3)N2C1=O | -0.06 | -0.543 (inactive) | 0.124 (inactive) | -0.981 (inactive) | 0.187 (inactive) | -1.17 (inactive) | -0.459 (inactive) | -1 (inactive) | -0.851 | 0.115
C=C(/C(=C/C[C@H](OC(C)=O)c1ccccc1OCCO)c1cnc2ccccc2c1)C(C)C | -0.558 | 0.323 (inactive) | -1.09 (inactive) | -5.2 (inactive) | 2.19 (inactive) | 1 (inactive) | -0.672 (inactive) | -0.622 (inactive) | -0.817 | -0.238
C=CCOC(=O)[C@@H]1[C@H]2C(=O)O[C@H](c3ccccc3)[C@H](c3ccccc3)N2[C@H](c2ccc(OCCOC(=O)[C@@H]3C[C@@H]4C(=O)NCC(=O)N4[C@@H]3c3ccc(O)cc3)cc2)[C@@]12C(=O)Nc1ccc(I)cc12 | 0.978 | 0.286 (inactive) | 1.11 (inactive) | -0.365 (inactive) | 0.118 (inactive) | 1.38 (inactive) | 0.202 (inactive) | -0.515 (inactive) | 1.3 | 0.164
Cc1ccc(N2C(=O)c3ccccc3[C@@H](C(=O)NC3CC3)[C@@H]2c2ccc(CO)cc2)nc1 | -0.0178 | -0.625 (inactive) | 0.584 (inactive) | -0.162 (inactive) | 0.0714 (inactive) | -0.155 (inactive) | 0.659 (inactive) | 0.188 (inactive) | 0.154 | -0.128
COc1ccc(CCNC(=O)[C@@]2(C)c3ccccc3C(=O)N(C(C)C)[C@H]2c2ccc(CO)cc2)cc1 | -0.848 | -0.51 (inactive) | 0.0132 (inactive) | 0.12 (inactive) | -0.149 (inactive) | -0.54 (inactive) | -0.166 (inactive) | 0.0299 (inactive) | 0.332 | -0.252
C[N+](C)(C)CCCCNC(=O)[C@@H]1C[C@@H]2C(=O)N[C@@H](Cc3ccccc3)C(=O)N2[C@@H]1c1cccc(OCCO)c1 | -0.278 | -0.143 (inactive) | 0.548 (inactive) | -24.9 (active) | -0.226 (inactive) | 0.145 (inactive) | 0.994 (inactive) | 1.31 (inactive) | 0.0965 | -0.138
COc1ccc([C@H]2OC[C@@H]3C[C@@H](Cc4ccccc4)C(=O)N32)cc1 | -0.384 | -3.32 (inactive) | 0.111 (inactive) | -0.431 (inactive) | -0.0513 (inactive) | -0.64 (inactive) | -0.562 (inactive) | -0.873 (inactive) | -0.219 | -0.0337
C=CC(=C)[C@H]1Oc2ccccc2S(=O)(=O)N2CCC[C@@H]12 | -0.702 | -3 (inactive) | -0.205 (inactive) | 0.742 (inactive) | -0.389 (inactive) | -0.377 (inactive) | -0.553 (inactive) | -0.84 (inactive) | -0.973 | -0.02
NC(=O)NCC#Cc1ccc2c(c1)[C@]1(C(=O)N2)[C@H](c2ccc(O)cc2)N2[C@H](c3ccccc3)[C@H](c3ccccc3)OC(=O)[C@H]2[C@@H]1C(=O)O | 0.587 | 0.453 (inactive) | 0.277 (inactive) | -0.268 (inactive) | 0.237 (inactive) | 0.726 (inactive) | -0.338 (inactive) | -0.176 (inactive) | 0.772 | 0.0975
